# According to PubChem BioAssay (EPA / NIEHS):
# Records with an inconclusive call do not appear. Activity calls are given as the source filed them. How the source made its calls: active means hit-call score of the fitted dose curve at least 0.9, where 1 is the maximum; inconclusive means response in the unintended direction; inactive means score below 0.9.
# What was measured:
# [1] = biological target: human Beta-secretase (BACE), BACE1 (gene 23621) (UniProt P56817); assay: NVS_ENZ_hBACE: NovaScreen (NVS) Enzymatic Assay for human Beta-secretase (BACE) (AID 2283140);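 further: hits are inhibitors that reduce fluorescent substrate signal versus DMSO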
# In short: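 Fluorescence intensity read-out of protease activity defines this endpoint; signal loss relative to DMSO baseline marks inhibition. Recombinant enzyme from SF9 cells, cell-free format, 1 h exposure. Single-concentration duplicate screen (25 uM) precedes concentration-series follow-up.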
# [2] = biological target: human Esterase Plasma (ES), BCHE (gene 590) (UniProt P06276); assay: NVS_ENZ_hES: NovaScreen (NVS) Enzymatic Assay for human Esterase Plasma (ES) (AID 2283157)
# In short: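 Human plasma-derived enzyme, cell-free, colorimetric readout at 0.25 h. Primary screen 25 uM in duplicate; hits (e.g. ≥30% inhibition) rerun singleton up to 50 uM. DMSO = negative control/baseline.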
# [3] = biological target: human Acid Phosphatase 1 (ACP1), ACP1 (gene 52) (UniProt P24666); assay: NVS_ENZ_hACP1: NovaScreen (NVS) Enzymatic Assay for human Acid Phosphatase 1 (ACP1) (AID 2283136)
# In short: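 Cell-free fluorescence read-out of phosphatase activity, substrate and product separated by mobility shift, taken 1.5 h after compound addition; protein produced in Sf9. Single 25 uM duplicate screen, followed by concentration series for actives, scored as signal loss relative to DMSO.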
# [4] = biological target: human AKT serine/threonine Kinase 1 (AKT1), AKT1 (gene 207) (UniProt P31749); assay: NVS_ENZ_hAKT1: NovaScreen (NVS) Enzymatic Assay for human AKT serine/threonine Kinase 1 (AKT1) (AID 2283138)
# In short: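 Compounds were first tested in duplicate at 25 uM, and those passing a threshold such as 30% inhibition were run in concentration-response to a maximum of 50 uM. Enzyme activity was measured after 1 h by fluorescence following substrate/product mobility-shift separation.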
# CDK2 (gene 1017) = CDK2 (gene 1017) (UniProt P24941); assay: NVS_ENZ_hCDK2: NovaScreen (NVS) Enzymatic Assay for human Cyclin-Cependent Kinase 2 (CDK2) (AID 2283144)
# In short: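 Compounds screened in duplicate at 25 uM, then in singleton concentration-response to a maximum of 50 uM, against recombinant CDK2; kinase activity read 1 hr after dosing by fluorescence with mobility-shift separation of substrate and product.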
# [5] = biological target: human Colony Stimulating Factor 1 Receptor (CSF1R), CSF1R (gene 1436) (UniProt P07333); assay: NVS_ENZ_hCSF1R: NovaScreen (NVS) Enzymatic Assay for human Colony Stimulating Factor 1 Receptor (CSF1R) (AID 2283150)
# In short: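 Compounds screened in duplicate at 25 uM, then concentration-response (top 50 uM) for those passing threshold such as 30% inhibition; recombinant CSF1R activity measured 1 h post-dosing via fluorescent substrate/product mobility-shift separation, loss of signal versus DMSO.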
# [6] = biological target: human Caspase 8 (CASP8), CASP8 (gene 841) (UniProt Q14790); assay: NVS_ENZ_hCASP8: NovaScreen (NVS) Enzymatic Assay for human Caspase 8 (CASP8) (AID 2283146)
# In short: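 The primary screen tested compounds in duplicate at a single 25 uM concentration, with actives followed up in concentration series. Activity of recombinant (E. coli) protease was measured by fluorescence 1 h post-dose, as signal loss against DMSO.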
# [7] = biological target: Histone deacetylase 3 (Homo sapiens) (UniProt O15379); assay: NVS_ENZ_hHDAC3: NovaScreen (NVS) Enzymatic Assay for human Histone Deacetylase 3 (HDAC3) (AID 2283163)
# In short: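 Cell-free enzyme format: loss of fluorescent product after mobility-shift separation, 1 h incubation, recombinant human HDAC3. Single 25 uM duplicate screen first, then concentration series to a 50 uM top for hits; DMSO as baseline.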
# [8] = biological target: human Insulin Receptor (InsR), INSR (gene 3643) (UniProt P06213); assay: NVS_ENZ_hInsR: NovaScreen (NVS) Enzymatic Assay for human Insulin Receptor (InsR) (AID 2283168)
# In short: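 Cell-free enzyme assay read 1 h post-dose by fluorescence after substrate/product mobility-shift separation. Duplicate 25 uM primary screen, then singleton concentration-response up to 50 uM for compounds passing threshold; loss of signal vs DMSO.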
# [9] = biological target: human c-Jun N-terminal Kinases (JNK2), MAPK9 (gene 5601) (UniProt P45984); assay: NVS_ENZ_hJNK2: NovaScreen (NVS) Enzymatic Assay for human c-Jun N-terminal Kinases (JNK2) (AID 2283171)
# In short: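 Chemicals first tested in duplicate at 25 uM, then in singleton concentration series up to 50 uM, against extracted JNK2 enzyme. Activity loss read by fluorescence with mobility-shift separation 1 h post-dose; DMSO baseline.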
# Chain of human Caspase 8 (CASP8), CASP8 (gene 841) (Q14790 whole entry, looked up): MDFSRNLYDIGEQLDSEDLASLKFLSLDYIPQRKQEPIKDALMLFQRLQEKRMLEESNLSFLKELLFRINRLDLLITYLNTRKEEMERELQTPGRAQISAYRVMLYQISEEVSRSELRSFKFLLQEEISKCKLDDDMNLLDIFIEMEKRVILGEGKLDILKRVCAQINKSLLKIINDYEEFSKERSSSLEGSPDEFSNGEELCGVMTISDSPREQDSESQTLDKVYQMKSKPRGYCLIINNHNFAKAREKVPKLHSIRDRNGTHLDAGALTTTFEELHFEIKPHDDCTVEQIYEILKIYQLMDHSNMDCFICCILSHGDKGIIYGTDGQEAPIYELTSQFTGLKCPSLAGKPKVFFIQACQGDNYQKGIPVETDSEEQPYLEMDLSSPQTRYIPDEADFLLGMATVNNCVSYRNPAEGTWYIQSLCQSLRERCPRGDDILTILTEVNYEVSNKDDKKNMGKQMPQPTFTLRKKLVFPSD
# Chain of human Beta-secretase (BACE), BACE1 (gene 23621) (P56817 whole entry, looked up): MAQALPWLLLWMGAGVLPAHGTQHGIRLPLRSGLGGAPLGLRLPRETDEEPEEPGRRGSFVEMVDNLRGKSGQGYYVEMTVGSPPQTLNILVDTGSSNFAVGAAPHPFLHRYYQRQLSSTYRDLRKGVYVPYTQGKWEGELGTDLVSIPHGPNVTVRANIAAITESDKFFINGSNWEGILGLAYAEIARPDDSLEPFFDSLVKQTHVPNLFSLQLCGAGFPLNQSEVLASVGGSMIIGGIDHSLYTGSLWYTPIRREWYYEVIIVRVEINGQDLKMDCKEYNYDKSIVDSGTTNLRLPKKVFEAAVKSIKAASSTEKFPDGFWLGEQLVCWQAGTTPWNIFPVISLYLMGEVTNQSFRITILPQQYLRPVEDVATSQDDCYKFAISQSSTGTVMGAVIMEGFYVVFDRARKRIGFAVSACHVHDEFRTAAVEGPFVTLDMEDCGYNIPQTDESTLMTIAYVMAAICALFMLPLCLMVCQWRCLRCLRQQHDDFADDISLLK
# Chain of human c-Jun N-terminal Kinases (JNK2), MAPK9 (gene 5601) (P45984 whole entry, looked up): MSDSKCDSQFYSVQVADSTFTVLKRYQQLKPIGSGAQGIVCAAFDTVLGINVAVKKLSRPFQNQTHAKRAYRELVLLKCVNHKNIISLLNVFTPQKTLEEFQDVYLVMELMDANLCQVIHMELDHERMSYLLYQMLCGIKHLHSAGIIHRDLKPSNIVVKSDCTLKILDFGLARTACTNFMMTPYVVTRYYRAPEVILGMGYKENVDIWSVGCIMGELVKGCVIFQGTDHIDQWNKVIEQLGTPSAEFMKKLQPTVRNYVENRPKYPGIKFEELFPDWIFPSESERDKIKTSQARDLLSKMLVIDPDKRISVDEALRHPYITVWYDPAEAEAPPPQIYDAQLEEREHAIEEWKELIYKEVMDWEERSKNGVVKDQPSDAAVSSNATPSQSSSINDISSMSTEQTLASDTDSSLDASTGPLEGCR
# Chain of human Esterase Plasma (ES), BCHE (gene 590) (P06276 whole entry, looked up): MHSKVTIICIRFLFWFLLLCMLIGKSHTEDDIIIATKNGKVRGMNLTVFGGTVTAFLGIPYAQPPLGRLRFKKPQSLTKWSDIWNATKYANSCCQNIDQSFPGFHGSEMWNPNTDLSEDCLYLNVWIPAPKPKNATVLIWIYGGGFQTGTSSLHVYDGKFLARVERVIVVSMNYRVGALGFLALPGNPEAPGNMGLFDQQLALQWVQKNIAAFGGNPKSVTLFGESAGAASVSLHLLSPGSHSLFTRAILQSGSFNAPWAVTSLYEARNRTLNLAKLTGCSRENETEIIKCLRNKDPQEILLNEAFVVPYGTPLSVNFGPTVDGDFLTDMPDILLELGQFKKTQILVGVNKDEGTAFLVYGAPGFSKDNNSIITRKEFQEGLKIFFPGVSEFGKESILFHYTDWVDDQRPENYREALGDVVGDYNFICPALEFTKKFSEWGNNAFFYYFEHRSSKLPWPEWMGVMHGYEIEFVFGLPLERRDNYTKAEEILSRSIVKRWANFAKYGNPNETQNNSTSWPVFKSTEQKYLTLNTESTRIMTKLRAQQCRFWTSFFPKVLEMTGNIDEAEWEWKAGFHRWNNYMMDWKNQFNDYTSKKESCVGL
# Chain of human AKT serine/threonine Kinase 1 (AKT1), AKT1 (gene 207) (P31749 whole entry, looked up): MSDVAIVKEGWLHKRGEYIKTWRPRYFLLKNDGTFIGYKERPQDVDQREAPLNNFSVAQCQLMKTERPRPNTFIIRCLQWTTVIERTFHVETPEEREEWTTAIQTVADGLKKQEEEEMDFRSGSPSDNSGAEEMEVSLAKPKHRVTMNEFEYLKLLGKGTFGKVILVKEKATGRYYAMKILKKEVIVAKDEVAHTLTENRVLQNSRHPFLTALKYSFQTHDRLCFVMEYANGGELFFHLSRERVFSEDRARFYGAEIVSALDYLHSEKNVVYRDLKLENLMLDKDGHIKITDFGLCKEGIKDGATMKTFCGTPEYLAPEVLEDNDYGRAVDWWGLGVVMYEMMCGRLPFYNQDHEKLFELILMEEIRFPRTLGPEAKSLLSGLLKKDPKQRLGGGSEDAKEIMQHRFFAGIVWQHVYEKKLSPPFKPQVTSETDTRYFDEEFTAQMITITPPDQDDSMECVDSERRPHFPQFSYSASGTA
# Chain of human Acid Phosphatase 1 (ACP1), ACP1 (gene 52) (P24666 whole entry, looked up): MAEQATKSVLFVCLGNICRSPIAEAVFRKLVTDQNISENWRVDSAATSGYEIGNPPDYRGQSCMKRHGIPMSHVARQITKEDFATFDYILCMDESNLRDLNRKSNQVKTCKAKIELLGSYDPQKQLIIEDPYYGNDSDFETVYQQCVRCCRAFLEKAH
# Chain of Histone deacetylase 3 (Homo sapiens) (O15379 whole entry, looked up): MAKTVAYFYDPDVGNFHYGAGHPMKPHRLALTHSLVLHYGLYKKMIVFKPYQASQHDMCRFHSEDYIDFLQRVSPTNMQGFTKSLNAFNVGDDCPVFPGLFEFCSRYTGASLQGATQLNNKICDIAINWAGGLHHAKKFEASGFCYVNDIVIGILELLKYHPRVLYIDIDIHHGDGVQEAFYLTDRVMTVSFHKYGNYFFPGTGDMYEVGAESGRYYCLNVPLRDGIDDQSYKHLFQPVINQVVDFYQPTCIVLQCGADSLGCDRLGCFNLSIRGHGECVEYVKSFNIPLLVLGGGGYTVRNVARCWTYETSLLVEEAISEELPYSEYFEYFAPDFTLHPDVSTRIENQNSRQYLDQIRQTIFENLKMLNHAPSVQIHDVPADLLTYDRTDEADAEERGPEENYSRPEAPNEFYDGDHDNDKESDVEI
# Chain of human Insulin Receptor (InsR), INSR (gene 3643) (P06213 whole entry, looked up): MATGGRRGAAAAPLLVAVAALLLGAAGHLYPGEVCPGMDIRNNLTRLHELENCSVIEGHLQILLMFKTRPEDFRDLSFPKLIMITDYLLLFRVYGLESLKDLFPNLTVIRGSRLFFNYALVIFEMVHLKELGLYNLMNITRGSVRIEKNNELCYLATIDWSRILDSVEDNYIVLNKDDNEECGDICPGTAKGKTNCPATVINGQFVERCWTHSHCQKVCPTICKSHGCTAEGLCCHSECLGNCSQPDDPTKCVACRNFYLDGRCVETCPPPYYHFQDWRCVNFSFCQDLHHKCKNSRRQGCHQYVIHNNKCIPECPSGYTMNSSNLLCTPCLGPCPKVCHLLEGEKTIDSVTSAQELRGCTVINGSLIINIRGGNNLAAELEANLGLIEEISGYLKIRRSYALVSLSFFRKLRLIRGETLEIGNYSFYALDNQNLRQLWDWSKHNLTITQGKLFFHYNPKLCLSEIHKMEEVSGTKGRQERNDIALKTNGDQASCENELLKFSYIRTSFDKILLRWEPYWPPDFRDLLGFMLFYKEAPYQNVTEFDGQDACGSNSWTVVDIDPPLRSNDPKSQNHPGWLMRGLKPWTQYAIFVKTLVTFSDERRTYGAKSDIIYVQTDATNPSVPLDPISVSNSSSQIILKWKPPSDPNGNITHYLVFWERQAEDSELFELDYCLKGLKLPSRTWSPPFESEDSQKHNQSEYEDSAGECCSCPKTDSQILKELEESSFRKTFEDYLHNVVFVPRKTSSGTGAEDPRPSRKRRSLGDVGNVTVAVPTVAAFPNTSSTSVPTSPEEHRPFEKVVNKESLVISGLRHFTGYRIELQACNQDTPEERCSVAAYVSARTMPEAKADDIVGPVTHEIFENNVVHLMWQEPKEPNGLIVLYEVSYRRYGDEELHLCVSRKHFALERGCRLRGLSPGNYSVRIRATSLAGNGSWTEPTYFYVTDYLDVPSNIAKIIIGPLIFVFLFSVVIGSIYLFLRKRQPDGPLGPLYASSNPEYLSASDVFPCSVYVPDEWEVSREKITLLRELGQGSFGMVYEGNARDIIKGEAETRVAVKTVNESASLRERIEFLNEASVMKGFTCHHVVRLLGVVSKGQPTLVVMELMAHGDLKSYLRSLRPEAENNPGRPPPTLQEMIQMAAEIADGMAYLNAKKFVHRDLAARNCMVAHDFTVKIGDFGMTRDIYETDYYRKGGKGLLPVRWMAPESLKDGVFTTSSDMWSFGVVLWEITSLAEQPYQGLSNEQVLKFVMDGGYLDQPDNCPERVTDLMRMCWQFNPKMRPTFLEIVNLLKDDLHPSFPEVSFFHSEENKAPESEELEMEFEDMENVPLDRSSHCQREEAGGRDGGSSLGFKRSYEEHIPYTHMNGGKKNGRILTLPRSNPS
smiles,measurement,setting,value
CCCCOC(=O)c1ccc(O)cc1,outcome,[1],inactive
same,outcome,[2],inactive
Cc1ccc(C(C)C)cc1,outcome,[1],inactive
c1ccc2ccccc2c1,outcome,[3],inactive
same,outcome,[4],inactive
same,outcome,CDK2 (gene 1017),inactive
same,outcome,[5],inactive
Clc1cc(Cl)c2c(c1)N=C1CCCCCN1C2,outcome,CDK2 (gene 1017),inactive
CCCCCCCCOc1ccc(C(=O)c2ccccc2)c(O)c1,outcome,[6],inactive
CCCCCCCCCCCC[N+](C)(C)C,outcome,[6],inactive
c1ccc(C[n+]2cccc3ccccc32)cc1,outcome,[7],inactive
O=C1O[C@H]([C@@H](O)CO)C(O)=C1O,outcome,[8],inactive
CCCC(=O)OCCC(C)C,outcome,[9],inactive
